# Records with an inconclusive call do not appear. Entries that show only a call come without a potency. A number with no mark means an inactive call. Active and inactive are the calls of the source. Calls come from the whole dose curve; as a rule, active = well fitted curve in the direction sought with a large enough effect; inconclusive = small, poorly fitted or top-dose-only effect, or another doubt; inactive = no such curve, though single readings can be large; an effect the other way counts as inactive or inconclusive.
# Key:
# [1] = Panc-1005 Cancer Cell Toxicity qHTS against the NCATS CANVASS Library (AID 1347349); note: nearly all actives have a fitted effect of over 60% in size; note: potency is the fitted concentration of half-maximal effect; for activity change, negative = cytotoxicity: series mostly up to about 38 µM
# Summary of the method: (§1)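 1000 cells/well seeded and rested 4 h at 37 °C before pin transfer of compounds in an 11-pnt series. Exposure 72 h at 37 °C/5% CO2; viability by CellTiter-Glo luminescence after 15 min at room temperature.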
# [2] = SW1088 Cancer Cell Toxicity qHTS against the NCATS CANVASS Library (AID 1347350); note: nearly all actives have a fitted effect of over 75% in size; for activity change, negative = cytotoxicity: series mostly up to about 38 µM
# Summary of the method: as §1
# [3] = COV-362 Cancer Cell Toxicity qHTS against the NCATS CANVASS Library (AID 1347352); note: series mostly up to about 38 µM
# Summary of the method: (§2)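 Cells at 1000/well were given compound 4 h after plating in an 11-point series. Viability was read by CellTiter-Glo luminescence after 72 h at 37 degrees C.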
# [4] = A2780 Cisplatin Sensitive Ovarian Cancer Cell Toxicity qHTS against the NCATS CANVASS Library (AID 1347353); note: nearly all actives have a fitted effect of over 60% in size; for activity change, negative = cytotoxicity: series mostly up to about 46 µM
# Summary of the method: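 A2780 cells, 750/well, settled 4 h at 37 °C, then treated with an 11-point compound series for 72 h. Viability was read as ATPLite luminescence after 10 min at room temperature, with bortezomib as control.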
# [5] = UWB1.289-WTBRCA1 Cancer Cell Toxicity qHTS against the NCATS CANVASS Library (AID 1347354)
# Summary of the method: as §2
# [6] = HEK-293 Cancer Cell Toxicity qHTS against the NCATS CANVASS Library (AID 1347355); note: nearly all actives have a fitted effect of over 65% in size; note: potency is the fitted concentration of half-maximal effect; for activity change, negative = cytotoxicity: series mostly up to about 46 µM; for outcome: series mostly up to about 46 µM
# Summary of the method: as §2
# [7] = test system: NAD(P)H diaphorase (Clostridium kluyveri); test: Diaphorse counterscreen qHTS: Assay Interference Panel against the NCATS CANVASS Library (AID 1347362)
# Summary of the method: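 Clostridium kluyveri diaphorase in PBS + 0.01% Tween-20 preincubated 15 min with compounds. Resazurin and NADH then added for 5 min at room temperature in the dark; resorufin fluorescence read (ex 525, em 598).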
# [8] = KB-8-5-11 Cancer Cell Toxicity qHTS against the NCATS CANVASS Library (AID 1347364); note: nearly all actives have a fitted effect of over 75% in size; for activity change, negative = toxicity: series mostly up to about 46 µM
# Summary of the method: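 KB-8-5-11 cells, 500/well in DMEM + 10% FBS, given compounds in an 11-point series. Incubated 72 h at 37 °C. Viability by CellTiter-Glo luminescence. Confirmation also run with 1 uM tariquidar.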
# [9] = SDT Cancer Cell Toxicity qHTS against the NCATS CANVASS Library (AID 1347365); note: nearly all actives have a fitted effect of over 60% in size; note: potency is the fitted concentration of half-maximal effect;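 for activity change, negative = cytotoxicity: SDT canine glioma cells 500 per well in 1536 well plates; series mostly up to about 46 µM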
# Summary of the method: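 SDT dog glioma cells (500/well) exposed to an 11-point compound series for 72 hr at 37C, 5% CO2. Cytotoxicity read as ATP content by CellTiterGlo luminescence; bortezomib titration as control.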
# [10] = qHTS for ATAD5 Antagonist screened against the NCATS CANVASS Library (AID 1347370);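 note: HEK293T cells carrying an ATAD5 luciferase reporter co-treated with 10 µM 5-fluorouridine; series mostly up to about 46 µM; nearly all actives have a fitted effect of over 65% in size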
# Summary of the method: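 HEK293T cells with stably integrated ATAD5-luciferase reporter, 2000/well, 5 h attachment; compounds plus 10 µM 5-fluorouridine, 16 h at 37 °C. Luciferase luminescence read, with CellTiter-Fluor viability read first.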
# [11] = qHTS for Hypoxia signaling pathway (HIF-1) antagonists against the NCATS CANVASS Library (AID 1347374); note: nearly all actives have a fitted effect of over 60% in size; note: potency is the fitted concentration of half-maximal effect;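 for activity change, negative = inhibition: HRE-bla ME-180 cells stimulated with cobalt chloride to stabilize HIF-1alpha; series mostly up to about 38 µM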
# Summary of the method: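 HRE-bla ME-180 cells in medium with 0.5% dialyzed FBS received compounds (11-point series) plus CoCl2 (60 uM addition stock) for 17 hrs at 37C. Beta-lactamase activity read with CCF4 (405 nm ex, 460/530 nm em); CellTiter-Glo viability measured in same wells.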
# [12] = qHTS for Inflammasome Signaling Inhibitors: IL-1-beta AlphaLISA screen against the NCATS CANVASS Library (AID 1347379);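 note: human THP-1 cells primed with LPS then triggered with ATP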;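 for activity change, negative = inhibition: secreted IL-1B measured as AlphaLISA emission at 615 nm; lower signal means less IL-1B release which is the wanted effect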
# Summary of the method: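 THP-1 cells pretreated 1 hr with compound (up to 57.5 uM final), then stimulated with LPS (250 ng/mL final) and ATP (1.25 mM final). Secreted IL-1B measured by AlphaLISA after 16 hr; glyburide as positive control.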
# [13] = Secretion counterscreen for inhibitors of the SERCaMP assay screened against the NCATS CANVASS Library (AID 1347390);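 note: light from luciferase secreted into medium read as a measure of general secretion; series mostly up to about 77 µM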
# Summary of the method: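 Counterscreen identifying compounds that disrupt secretion, using SH-SY5Y cells with a constitutively secreted Gaussia luciferase reporter. A 20 h compound exposure (top 77 uM) precedes luminescent detection with coelenterazine.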
# [14] = qHTS for activators of Nrf2/ARE signaling pathway screened against the NCATS CANVASS Library (AID 1347391); note: nearly all actives have a fitted effect of over 60% in size; note: potency is the fitted concentration of half-maximal effect
# Summary of the method: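 ARE-bla HepG2 beta-lactamase reporter cells exposed to compounds for 16 h at 37C; CCF4 substrate 2 h, fluorescence at ex 405 nm, em 460/530 nm. Viability by CellTiter-Glo luminescence.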
# [15] = qHTS for inhibitors of ER calcium dysfunction: SERCaMP assay screened against the NCATS CANVASS Library (AID 1347393); note: nearly all actives have a fitted effect of over 40% in size; note: potency is the fitted concentration of half-maximal effect;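 for activity change, negative = inhibition: series mostly up to about 77 µM; lower secreted reporter signal means inhibitor of ER calcium depletion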
# Summary of the method: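 SH-SY5Y GLuc-SERCaMP, 1000 cells/well, 4 h attach; cpd 16 h, 37C/5% CO2; thapsigargin (added as 6x 600 nM) 4 h; coelenterazine; luminescence. Reduced reporter release = ER Ca stabilization.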
# [16] = Vero-766 cells viability qHTS against the NCATS CANVASS Library: Counterscreen for Zika virus inhibition assay (AID 1347394)
# Summary of the method: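 This cytotoxicity counterscreen uses African green monkey Vero 766 cells in the absence of Zika virus. Compounds are incubated with cells for 72 h, and ATP-based luminescence reports viability.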
# [17] = qHTS for Activators of p53 Stress Response Pathway screened against the NCATS CANVASS Library (AID 1347388); note: potency is the fitted concentration of half-maximal effect
# Summary of the method: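 p53RE-bla HCT-116 cells (4000/well) were pre-incubated for 5 h, then treated with compound (11 points) for 16 h at 37C. After 2 h with CCF4, the 460/530 nm ratio gave reporter activation; CellTiter-Glo measured viability.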
# [18] = qHTS assay for small molecule disruptors of mitochondrial membrane potential screened against the NCATS CANVASS Library (AID 1347389); note: nearly all actives have a fitted effect of over 60% in size; note: potency is the fitted concentration of half-maximal effect; for activity change, negative = depolarization: series mostly up to about 46 µM
# Summary of the method: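 HepG2 cells (2,000/well) plated overnight, then exposed to compounds in 11-point qHTS series for 1 h at 37C before 30 min Mito-MPS dye; depolarization read as fall in red aggregate (590 nm) to green monomer (535 nm) fluorescence.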
# [19] = G06 Cancer Cell Toxicity qHTS against the NCATS CANVASS Library (AID 1347368)
# Summary of the method: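 G06 dog glioma cells, 500 per well, exposed 72 hr at 37C, 5% CO2 to compounds in an 11-point series. Cytotoxicity read as ATP content by CellTiterGlo luminescence.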
# [20] = DH5-alpha competent E. coli microbial cell viability qHTS against the NCATS CANVASS Library (AID 1347377); settings: outcome: dose series up to 46.1 µM unless noted
# Summary of the method: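 DH5-alpha E. coli suspension was exposed to an 11-point compound series overnight at 37 °C. Viable cells quantified by ATP luminescence (BacTiter-Glo) after 20 min at room temperature.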
smiles,measurement,setting,value
O=C1c2c(O)cc(O)cc2O[C@@H](c2ccc(O)cc2)[C@@H]1c1c(O)cc(O)c2c(=O)cc(-c3ccc(O)c(O)c3)oc12,Potency,[1],inactive
same,Potency,[2],inactive
same,Potency,[3],inactive
same,Potency,[4],inactive
same,Potency,[5],inactive
same,Potency,[6],inactive
same,Potency,[7],inactive
same,Potency,[8],inactive
same,Potency,[9],inactive
same,Potency,[10],inactive
same,Potency,[11],inactive
same,Potency,[12],inactive
same,Potency,[13],inactive
same,Potency,[14],inactive
same,Potency,[15],inactive
same,Potency,[16],inactive
CN1CCc2cc3c(c4c2[C@H]1[C@@H](O)c1ccccc1-4)OCO3,Potency,[1],16.8 µM (active)
same,Potency,[2],inactive
same,Potency,[5],inactive
same,Potency,[6],23.5 µM (active)
same,Potency,[9],18.7 µM (active)
same,Potency,[11],11.8 µM (active)
same,Potency,[17],26.3 µM (active)
same,Potency,[18],11.7 µM (active)
same,Potency,[14],20.9 µM (active)
same,Potency,[15],34.3 µM (active)
same,Potency,[16],inactive
COc1ccc([C@@H]2c3cc(OC)c(OC)cc3C(=O)[C@H](C)C2C)cc1OC (some centres not stated),"activity change, negative = cytotoxicity",[1],1.86% [at 7.64 µM]
same,outcome,[2],inactive [at 7.64 µM]
same,"activity change, negative = cytotoxicity",[3],-1.95% [at 7.64 µM]
same,outcome,[4],inactive [at 9.19 µM]
same,outcome,[5],inactive [at 7.64 µM]
same,outcome,[6],inactive [at 9.19 µM]
same,"activity change, negative = inhibition",[7],0.301% [at 11.5 µM]
same,"activity change, negative = toxicity",[8],-6.69% [at 9.19 µM]
same,outcome,[9],inactive [at 9.19 µM]
same,"activity change, negative = cytotoxic",[19],9.12% [at 9.19 µM]
same,"activity change, negative = inhibition",[10],-23.2% [at 9.19 µM]
same,"activity change, negative = inhibition",[11],9.63% [at 7.64 µM]
same,"viability signal change, negative = cytotoxic",[20],10.6% [at 9.19 µM]
same,outcome,[12],inactive [at 11.5 µM]
same,activation,[17],4.12% [at 9.19 µM]
same,"activity change, negative = depolarization",[18],-7.07% [at 9.19 µM]
same,"activity change, negative = inhibition",[13],-9% [at 15.3 µM]
same,activation,[14],4.51% [at 9.19 µM]
same,"activity change, negative = cytotoxic",[16],-18.3% [at 9.19 µM]
CO[C@@H]1[C@H](O)[C@@H](C)O[C@@H](OC[C@@H]2C(C)OC(=O)/C=C/[C@H](C)C(O[C@@H]3O[C@H](C)CC4(OC(=O)O[C@@H]4C)C3O)[C@@H](C)CC(C)C(=O)CC[C@H]3OC23)[C@@H]1OC (some centres not stated),Potency,[1],inactive
same,Potency,[2],inactive
same,Potency,[3],inactive
same,Potency,[4],inactive
same,Potency,[5],inactive
same,Potency,[6],inactive
same,Potency,[7],inactive
same,Potency,[8],inactive
same,Potency,[9],inactive
same,Potency,[11],inactive
same,outcome,[20],inactive
same,Potency,[12],inactive
same,Potency,[17],inactive
same,Potency,[18],inactive
same,Potency,[13],inactive
same,Potency,[16],inactive
C[C@@H]1O[C@@H](Oc2c(-c3ccc(O)cc3)oc3cc(O)cc(O)c3c2=O)[C@H](O)[C@H](O)[C@H]1O,Potency,[1],inactive
same,Potency,[2],inactive
same,Potency,[3],inactive
same,Potency,[4],inactive
same,Potency,[5],inactive
same,Potency,[6],inactive
same,Potency,[8],inactive
same,Potency,[9],inactive
same,Potency,[19],inactive
same,Potency,[10],inactive
same,outcome,[20],inactive
same,Potency,[18],inactive
same,Potency,[13],inactive
same,Potency,[14],inactive
same,Potency,[15],inactive
same,Potency,[16],inactive
C=CC(C)(C)C(=O)[C@@H](C)[C@@H]1CC[C@](C)(C=C)O1,Potency,[1],inactive
same,Potency,[2],inactive
same,Potency,[3],inactive
same,Potency,[5],inactive
same,Potency,[6],inactive
same,Potency,[7],inactive
same,Potency,[8],inactive
same,Potency,[9],inactive
same,Potency,[19],inactive
same,Potency,[10],inactive
same,Potency,[11],inactive
same,outcome,[20],inactive
same,Potency,[12],inactive
same,Potency,[17],inactive
same,Potency,[18],inactive
same,Potency,[13],inactive
same,Potency,[14],inactive
same,Potency,[15],inactive
same,Potency,[16],inactive
